Experimental data: the supplement of paper PMC6555819

Assays:
Assay in all cases: PBM binding z-score (relative to random genomic background probes); higher = stronger binding; sequences stand for … in GC…GCGATTGACAGCGTAGAATGAAGG
[1] = tested on: FXR:RXRa (NR concentration 270 nM, RXRa partner concentration 90 nM)
Procedure, shortened: (§1)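 Ligand-free nuclear receptor dimers were applied to custom Agilent 4×180K protein-binding microarrays whose double-stranded probes carried direct-repeat seeds, single-nucleotide variants, half-site ablations and random human genomic background sequences in 34-nt variable regions. Incubation lasted 1 h. Binding z-scores were computed against the random background probes from regression-normalized fluorescence.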

[2] = tested on: LXRa:RXRa (NR concentration 270 nM, RXRa partner concentration 90 nM)
Procedure, shortened: as §1

[3] = tested on: LXRa homodimer (NR concentration 270 nM)
Procedure, shortened: as §1

[4] = tested on: LXRb:RXRa (NR concentration 270 nM, RXRa partner concentration 90 nM)
Procedure, shortened: as §1

[5] = tested on: LXRb homodimer (NR concentration 270 nM)
Procedure, shortened: as §1

[6] = tested on: PPARa:RXRa (NR concentration 270 nM, RXRa partner concentration 90 nM)
Procedure, shortened: as §1

[7] = tested on: PPARg:RXRa (NR concentration 180 nM, RXRa partner concentration 90 nM)
Procedure, shortened: as §1

[8] = tested on: PPARg:RXRa 270nM:90nM, anti-RXR (NR concentration 270 nM, RXRa partner concentration 90 nM)
Procedure, shortened: as §1

[9] = tested on: PPARg:RXRa 30nM:10nM, anti-RXR (NR concentration 30 nM, RXRa partner concentration 10 nM)
Procedure, shortened: as §1

[10] = tested on: PPARg:RXRa 90nM:30nM, anti-RXR (NR concentration 90 nM, RXRa partner concentration 30 nM)
Procedure, shortened: as §1

[11] = tested on: PPARg:RXRa DBDmut IVT, anti-RXR (DBD mutation: RXRa K156A/R161A, NR concentration 270 nM, RXRa partner concentration 90 nM)
Procedure, shortened: as §1

[12] = tested on: PPARg:RXRa IVT, anti-PPARg (NR concentration 270 nM, RXRa partner concentration 90 nM)
Procedure, shortened: as §1

[13] = tested on: PPARg DBDmut IVT, anti-PPARg (DBD mutation: PPARg1 K132A/R137A, NR concentration 270 nM)
Procedure, shortened: as §1

[14] = tested on: PPARg homodimer (NR concentration 180 nM)
Procedure, shortened: as §1

[15] = tested on: PXR:RXRa (NR concentration 270 nM, RXRa partner concentration 90 nM)
Procedure, shortened: as §1

[16] = tested on: PXR homodimer (NR concentration 270 nM)
Procedure, shortened: as §1

[17] = tested on: RARa:RXR (NR concentration 270 nM, RXRa partner concentration 90 nM)
Procedure, shortened: as §1

[18] = tested on: RARa homodimer (NR concentration 270 nM)
Procedure, shortened: as §1

[19] = tested on: RARb:RXRa (NR concentration 270 nM, RXRa partner concentration 90 nM)
Procedure, shortened: as §1

Sequence | PBM binding z-score [1] | PBM binding z-score [2] | PBM binding z-score [3] | PBM binding z-score [4] | PBM binding z-score [5] | PBM binding z-score [6] | PBM binding z-score [7] | PBM binding z-score [8] | PBM binding z-score [9] | PBM binding z-score [10] | PBM binding z-score [11] | PBM binding z-score [12] | PBM binding z-score [13] | PBM binding z-score [14] | PBM binding z-score [15] | PBM binding z-score [16] | PBM binding z-score [17] | PBM binding z-score [18] | PBM binding z-score [19]
CGAACTATGTCACCAGGACAGTGAAGAGGTTGGA | 0.32 | 0.0175 | -0.0452 | -0.257 | -0.182 | 1.17 | 1.5 | 1.26 | 0.318 | 0.775 | 4.52 | 3.71 | 0.886 | 0.475 | -0.0276 | -0.042 | 0.322 | 0.192 | 0.847
CGAACTAGGTCACCAGGACAGTTAAGAGGTTGGA | 3.97 | 2.32 | 0.241 | 1.84 | -0.421 | 5.2 | 8.53 | 6.67 | 4.77 | 6.38 | 8.1 | 8.64 | 5.1 | 2.14 | 1.49 | 0.424 | 2.73 | 0.481 | 4.2
CGAACTAGGTCACCAGGACAGTGTAGAGGTTGGA | 4.04 | 2.35 | -0.0613 | 1.77 | -0.589 | 5.08 | 8.54 | 6.85 | 4.68 | 6.46 | 8.42 | 8.73 | 1.75 | 2.71 | 1.58 | -0.179 | 2.54 | 0.514 | 4.1
CGAGCTAGGTCACCAGGACAGTGAAGAGGTTGGA | 3.66 | 2.28 | -0.245 | 1.56 | -0.77 | 3.81 | 3.74 | 3.66 | 0.712 | 2.68 | 3.94 | 4.43 | -1.08 | 1.48 | 1.35 | -0.379 | 2.36 | 0.327 | 4.16
CGAACTACGTCAAAGGACAGTGAAAGGCGACGTA | -0.5 | -0.431 | -0.3 | -0.675 | -0.597 | 0.0872 | 1.15 | 1.53 | 0.179 | 1.25 | -0.332 | -0.152 | -0.567 | -0.204 | -0.445 | -0.202 | -0.353 | -0.431 | 1.14
CGAACTAGGTCACCAGGACAGTGAGGAGGTTGGA | 3.89 | 2.25 | 0.127 | 1.33 | -0.378 | 4.93 | 7.97 | 6.87 | 4.45 | 6.61 | 8.37 | 8.24 | -0.39 | 1.56 | 0.988 | -0.539 | 1.93 | 0.16 | 4.16
CGAACTAGGTGACCAGGACAGTGAAGAGGTTGGA | -0.0348 | -0.436 | -0.313 | -0.307 | -0.898 | 2.67 | 3.98 | 3.34 | 1.03 | 1.94 | 7.15 | 7 | -0.325 | -0.217 | -0.13 | -0.15 | 0.228 | -0.394 | 0.744
